Where two headings read alike, the source gives them in different places.
Assays:
[1] = tested on: STK36; settings: concentration: 1 μM, replicates: in singlicate; n = 1
[2] = tested on: STK39; settings: concentration: 1 μM, replicates: in singlicate; n = 1
[3] = tested on: SYK; settings: n = 1
[4] = tested on: SgK110; settings: concentration: 1 μM, replicates: in singlicate; n = 1
[5] = tested on: T1, TAK1; settings: concentration: 1 μM, replicates: in singlicate; n = 1
T1 construct: gene MAP3K7

[6] = tested on: TAOK1; settings: concentration: 1 μM, replicates: in singlicate; n = 1
[7] = tested on: TAOK2; settings: concentration: 1 μM, replicates: in singlicate; n = 1
[8] = tested on: TAOK3; settings: concentration: 1 μM, replicates: in singlicate; n = 1
[9] = tested on: TBK1; settings: concentration: 1 μM, replicates: in singlicate; n = 1
[10] = tested on: TEC; settings: concentration: 1 μM, replicates: in singlicate; n = 1
[11] = tested on: TESK1; settings: concentration: 1 μM, replicates: in singlicate; n = 1
[12] = tested on: TGFBR1; settings: concentration: 1 μM, replicates: in singlicate; n = 1
[13] = tested on: TGFBR2; settings: concentration: 1 μM, replicates: in singlicate; n = 1
[14] = tested on: TIE1; settings: concentration: 1 μM, replicates: in singlicate; n = 1
[15] = tested on: T2, TIE2; settings: concentration: 1 μM, replicates: in singlicate; n = 1
T2 construct: gene TEK

[16] = tested on: TLK1; settings: concentration: 1 μM, replicates: in singlicate; n = 1
[17] = tested on: TLK2; settings: concentration: 1 μM, replicates: in singlicate; n = 1
[18] = tested on: TNIK; settings: concentration: 1 μM, replicates: in singlicate; n = 1
[19] = tested on: TNK1; settings: concentration: 1 μM, replicates: in singlicate; n = 1
[20] = tested on: TNK2; settings: concentration: 1 μM, replicates: in singlicate; n = 1
[21] = concentration: 1 μM, replicates: in singlicate
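Further: KINOMEscan kinase panel screen.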

## Cc1cccc(Nc2nc(N[C@H]3CCCC[C@H]3N)ncc2C(N)=O)c1.Cl [GSK986310]
[1]
  %Inh: 58%
[2]
  %Inh: 12%
[3]; 1 µM
  %Inh: 99.4%
[4]
  %Inh: 55%
[5]
  %Inh: 90.3%
[6]
  %Inh: 32%
[7]
  %Inh: 0%
[8]
  %Inh: 3%
[9]
  %Inh: 17%
[10]
  %Inh: 23%
[11]
  %Inh: 22%
[12]
  %Inh: 0%
[13]
  %Inh: 0%
[14]
  %Inh: 15%
[15]
  %Inh: 0%
[16]
  %Inh: 17%
[17]
  %Inh: 7%
[18]
  %Inh: 74%
[19]
  %Inh: 33%
[20]
  %Inh: 31%

## CC(=O)Nc1cn2nc(Oc3cccc(NC(=O)c4cccc(C(F)(F)F)c4)c3)ccc2n1
[1]
  %Inh: 0%
[2]
  %Inh: 15%
[3]; [21]
  %Inh: 14%
[4]
  %Inh: 0%
[5]
  %Inh: 21%
[6]
  %Inh: 0%
[7]
  %Inh: 34%
[8]
  %Inh: 0%
[9]
  %Inh: 57%
[10]
  %Inh: 18%
[11]
  %Inh: 13%
[12]
  %Inh: 9%
[13]
  %Inh: 0%
[14]
  %Inh: 81%
[15]
  %Inh: 65%
[16]
  %Inh: 0%
[17]
  %Inh: 0%
[18]
  %Inh: 38%
[19]
  %Inh: 68%
[20]
  %Inh: 0%

## CCNC(=O)/C=C/c1n[nH]c2cc(Sc3ccccc3C(=O)NC)ccc12
[1]
  %Inh: 35%
[2]
  %Inh: 0%
[3]; [21]
  %Inh: 20%
[4]
  %Inh: 15%
[5]
  %Inh: 26%
[6]
  %Inh: 0%
[7]
  %Inh: 0%
[8]
  %Inh: 8%
[9]
  %Inh: 13%
[10]
  %Inh: 0%
[11]
  %Inh: 10%
[12]
  %Inh: 5%
[13]
  %Inh: 0%
[14]
  %Inh: 59%
[15]
  %Inh: 20%
[16]
  %Inh: 12%
[17]
  %Inh: 0%
[18]
  %Inh: 57%
[19]
  %Inh: 67%
[20]
  %Inh: 27%

## CNc1nccc(-c2ccc3c(N)n[nH]c3c2)n1 [GSK2206003]
[1]
  %Inh: 0%
[2]
  %Inh: 0%
[3]; [21]
  %Inh: 23%
[4]
  %Inh: 0%
[5]
  %Inh: 37%
[6]
  %Inh: 64%
[7]
  %Inh: 0%
[8]
  %Inh: 0%
[9]
  %Inh: 22%
[10]
  %Inh: 5%
[11]
  %Inh: 31%
[12]
  %Inh: 25%
[13]
  %Inh: 9%
[14]
  %Inh: 15%
[15]
  %Inh: 0%
[16]
  %Inh: 8%
[17]
  %Inh: 1%
[18]
  %Inh: 50%
[19]
  %Inh: 0%
[20]
  %Inh: 17%

## Cn1cc(-c2ccc3c(c2)CCN3C(=O)Cc2cc(F)cc(C(F)(F)F)c2)c2c(N)ncnc21 [GSK2635225]
[1]
  %Inh: 19%
[2]
  %Inh: 0%
[3]; [21]
  %Inh: 27%
[4]
  %Inh: 0%
[5]
  %Inh: 39%
[6]
  %Inh: 0%
[7]
  %Inh: 0%
[8]
  %Inh: 0%
[9]
  %Inh: 21%
[10]
  %Inh: 0%
[11]
  %Inh: 26%
[12]
  %Inh: 0%
[13]
  %Inh: 0%
[14]
  %Inh: 87%
[15]
  %Inh: 52%
[16]
  %Inh: 17%
[17]
  %Inh: 5%
[18]
  %Inh: 20%
[19]
  %Inh: 10%
[20]
  %Inh: 2%

## Cn1cc(-c2cnc(N)c3c(-c4ccc5c(c4)CCN5C(=O)Cc4ccccc4)csc23)cn1 [GSK2593074]
[1]
  %Inh: 0%
[2]
  %Inh: 0%
[3]; [21]
  %Inh: 16%
[4]
  %Inh: 8%
[5]
  %Inh: 33%
[6]
  %Inh: 0%
[7]
  %Inh: 0%
[8]
  %Inh: 0%
[9]
  %Inh: 23%
[10]
  %Inh: 14%
[11]
  %Inh: 53%
[12]
  %Inh: 6%
[13]
  %Inh: 4%
[14]
  %Inh: 84%
[15]
  %Inh: 84%
[16]
  %Inh: 31%
[17]
  %Inh: 5%
[18]
  %Inh: 8%
[19]
  %Inh: 19%
[20]
  %Inh: 62%

## CN(C)CCOc1ccc(-c2cc(-c3ccc(Cl)c(O)c3)c(-c3ccncc3)[nH]2)cc1.Cl.Cl [SB-684387]
[1]
  %Inh: 63%
[2]
  %Inh: 33%
[3]; [21]
  %Inh: 2%
[4]
  %Inh: 0%
[5]
  %Inh: 32%
[6]
  %Inh: 0%
[7]
  %Inh: 1%
[8]
  %Inh: 0%
[9]
  %Inh: 28%
[10]
  %Inh: 0%
[11]
  %Inh: 19%
[12]
  %Inh: 54%
[13]
  %Inh: 75%
[14]
  %Inh: 4%
[15]
  %Inh: 39%
[16]
  %Inh: 16%
[17]
  %Inh: 7%
[18]
  %Inh: 33%
[19]
  %Inh: 28%
[20]
  %Inh: 15%

## Cl.Cl.NC(CNC(=O)c1cc(Br)c(-c2ccnc3[nH]ccc23)s1)c1ccccc1 (stereo not shown) [GSK1322949]
[1]
  %Inh: 0%
[2]
  %Inh: 5%
[3]; [21]
  %Inh: 27%
[4]
  %Inh: 0%
[5]
  %Inh: 36%
[6]
  %Inh: 66%
[7]
  %Inh: 3%
[8]
  %Inh: 44%
[9]
  %Inh: 20%
[10]
  %Inh: 1%
[11]
  %Inh: 37%
[12]
  %Inh: 10%
[13]
  %Inh: 32%
[14]
  %Inh: 33%
[15]
  %Inh: 6%
[16]
  %Inh: 31%
[17]
  %Inh: 12%
[18]
  %Inh: 59%
[19]
  %Inh: 14%
[20]
  %Inh: 10%
